From PubChem BioAssay (EPA / NIEHS)
Activity calls are given as the source filed them. Rule for the calls: active = hit-call score of the fitted dose curve at least 0.9, where 1 is the maximum; inactive = score below 0.9.

Experiments:
[1] = APR_HepG2_NuclearSize_72hr: Apredica 72-hour HepG2 Assay for Nuclear Size (AID 2282925); conditions: high-content imaging, actives raise or lower the signal
Procedure, shortened: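 HepG2 cells dosed 72 h at 0.39–200 uM (10 concentrations, duplicate) in 0.5% v/v DMSO final. Fixed, Hoechst 33342-stained nuclei imaged; nuclear diameter measured by automated image analysis. Bidirectional fit versus DMSO.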

[2] = ATG_CRE_CIS: Attagene CIS-FACTORIAL HepG2 Assay for human cAMP Responsive Element (CRE) binding protein 3 (AID 2282926); conditions: HepG2 CRE cis-reporter, Attagene multiplexed mRNA; actives raise or lower the signal
Procedure, shortened: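 Transfected HepG2 were treated for 24 hours, then RNA was extracted and reporter cDNA amplified with sequence-specific primers. Labelled fragments were separated by capillary electrophoresis, and the CRE signal was fitted bidirectionally with DMSO as baseline.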

[3] = target: CCAAT/enhancer-binding protein beta (Homo sapiens) (UniProt P17676); assay: ATG_C_EBP_CIS: Attagene CIS-FACTORIAL HepG2 Assay for human CCAAT/Enhancer Binding Protein (C/EBP) beta (AID 2282927); conditions: HepG2 Attagene cis-factorial transcription factor reporter; actives raise or lower the signal
CCAAT/enhancer-binding protein beta (Homo sapiens), sequence (P17676 whole entry, looked up): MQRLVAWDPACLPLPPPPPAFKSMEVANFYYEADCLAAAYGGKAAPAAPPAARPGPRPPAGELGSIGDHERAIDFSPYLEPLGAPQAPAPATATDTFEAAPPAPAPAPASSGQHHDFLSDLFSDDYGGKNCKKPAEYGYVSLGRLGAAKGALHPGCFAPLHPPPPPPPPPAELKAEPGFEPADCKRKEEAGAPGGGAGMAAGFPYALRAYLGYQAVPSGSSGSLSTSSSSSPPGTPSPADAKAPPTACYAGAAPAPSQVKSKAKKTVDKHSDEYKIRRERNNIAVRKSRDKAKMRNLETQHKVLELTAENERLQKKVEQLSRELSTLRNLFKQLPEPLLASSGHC
Procedure, shortened: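 Transiently transfected HepG2 (MRTU library, endogenous TF-driven promoters); 24 h dosing; total RNA → oligo(dT) RT → PCR → 6-FAM primer extension → HpaI digest → CE; fit bidirectionally vs DMSO.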

[4] = ATG_CMV_CIS: Attagene CIS-FACTORIAL HepG2 Assay for human CMV (Internal Marker) (AID 2282928); conditions: HepG2 CMV promoter reporter, transcription factor profiling; actives raise or lower the signal;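 note: endpoint acts as a background internal control marker rather than a target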
Procedure, shortened: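 Endogenous transcription factor activity read in HepG2 via transfected cis-promoter reporter units. After 24 h dosing, reporter mRNA measured by RT-PCR/capillary electrophoresis; gain or loss of signal fit relative to DMSO.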

[5] = ATG_DR4_LXR_CIS: Attagene CIS-FACTORIAL HepG2 Assay for human Liver X Receptor (LXR), DR4 submotif (AID 2282929); conditions: HepG2 Attagene DR4 cis-reporter, mRNA transcription; actives raise or lower the signal
Procedure, shortened: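 Cells were transfected with multiple reporter transcription units, exposed to chemicals for 24 hours, then lysed for RNA. Reporter mRNA induction was measured by RT-PCR with capillary electrophoresis detection and fitted in both directions relative to DMSO.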

[6] = target: Aryl hydrocarbon receptor (Homo sapiens) (UniProt P35869); assay: ATG_Ahr_CIS: Attagene CIS-FACTORIAL HepG2 Assay for human Aryl Hydrocarbon Receptor (Ahr) (AID 2282930); conditions: HepG2 AhR cis-factorial reporter transcription; actives raise or lower the signal
Aryl hydrocarbon receptor (Homo sapiens), sequence (P35869 whole entry, looked up): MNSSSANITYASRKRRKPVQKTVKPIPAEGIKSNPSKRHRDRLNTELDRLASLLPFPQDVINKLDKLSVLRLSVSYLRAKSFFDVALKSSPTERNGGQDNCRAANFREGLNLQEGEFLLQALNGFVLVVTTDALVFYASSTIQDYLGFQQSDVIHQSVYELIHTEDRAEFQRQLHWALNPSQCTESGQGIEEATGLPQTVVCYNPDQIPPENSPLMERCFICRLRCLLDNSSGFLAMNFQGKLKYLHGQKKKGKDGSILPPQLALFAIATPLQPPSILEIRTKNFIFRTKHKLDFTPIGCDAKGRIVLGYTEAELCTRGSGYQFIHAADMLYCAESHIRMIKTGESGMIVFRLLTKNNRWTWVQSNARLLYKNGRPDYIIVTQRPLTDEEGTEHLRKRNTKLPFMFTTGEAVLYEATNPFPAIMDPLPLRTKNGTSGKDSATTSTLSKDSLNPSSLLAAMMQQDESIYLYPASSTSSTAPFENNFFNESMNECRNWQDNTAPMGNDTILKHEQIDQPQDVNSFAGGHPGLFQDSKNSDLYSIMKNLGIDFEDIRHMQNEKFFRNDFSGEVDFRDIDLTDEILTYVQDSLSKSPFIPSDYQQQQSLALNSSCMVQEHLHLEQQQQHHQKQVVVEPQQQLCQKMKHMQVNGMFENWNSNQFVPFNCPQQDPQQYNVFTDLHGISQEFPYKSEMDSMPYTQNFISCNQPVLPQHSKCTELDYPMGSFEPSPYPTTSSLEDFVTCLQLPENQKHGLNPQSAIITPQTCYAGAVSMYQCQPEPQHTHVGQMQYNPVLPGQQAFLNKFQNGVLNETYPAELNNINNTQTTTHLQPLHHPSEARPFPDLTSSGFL
Procedure, shortened: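 Read-out: reporter mRNA quantified by RT-PCR with fluorescent primer extension and capillary electrophoresis. Human HepG2 liver cells carried transfected cis-promoter reporter units and were exposed to chemical for 24 h; gain or loss fitted relative to DMSO.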

[7] = ATG_AP_1_CIS: Attagene CIS-FACTORIAL HepG2 Assay for human Activator Protein 1 (AP-1) (AID 2282931); conditions: HepG2 Attagene cis-factorial AP-1 reporter mRNA; actives raise or lower the signal
Procedure, shortened: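 Endogenous transcription-factor activity in human HepG2 liver cells is read through a cis-promoter reporter transcript, sampled 24 h after dosing. Detection uses RT-PCR with capillary electrophoresis; values come from bidirectional fitting relative to DMSO.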

[8] = ATG_AP_2_CIS: Attagene CIS-FACTORIAL HepG2 Assay for human Activator Protein 2 (AP-2) (AID 2282932); conditions: HepG2 AP-2 cis-reporter, Attagene transcription factor profiling; actives raise or lower the signal
Procedure, shortened: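 Multiplexed mRNA reporter assay in HepG2: cis-regulated units report endogenous factor activity after 24 h treatment. Fluorescence from capillary electrophoresis of RT-PCR products gives the signal, with DMSO as baseline.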

[9] = ATG_BRE_CIS: Attagene CIS-FACTORIAL HepG2 Assay for human Bone Morphogenetic Protein (BMP) Response Element (BRE) (AID 2282933); conditions: HepG2 BMP response element reporter, Attagene transcription factor profiling; actives raise or lower the signal
Procedure, shortened: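 Fluorescence-labelled reporter cDNA fragments, separated by capillary electrophoresis, gave the signal for this component of a 52-readout multiplex. HepG2 cells were transfected, exposed to chemicals for 24 h, and compared with DMSO using bidirectional fitting.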

[10] = target: Retinoic acid receptor alpha (Homo sapiens) (UniProt P10276); assay: ATG_DR5_RAR_CIS: Attagene CIS-FACTORIAL HepG2 Assay for human Retinoic Acid Receptor Alpha (RARE), DR5 submotif (AID 2282934); conditions: HepG2 Attagene cis-factorial RARE DR5 reporter, mRNA; actives raise or lower the signal;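 for AC50: reporter responds to endogenous RAR alpha beta and gamma in HepG2 not RARA alone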
Retinoic acid receptor alpha (Homo sapiens), sequence (P10276 whole entry, looked up): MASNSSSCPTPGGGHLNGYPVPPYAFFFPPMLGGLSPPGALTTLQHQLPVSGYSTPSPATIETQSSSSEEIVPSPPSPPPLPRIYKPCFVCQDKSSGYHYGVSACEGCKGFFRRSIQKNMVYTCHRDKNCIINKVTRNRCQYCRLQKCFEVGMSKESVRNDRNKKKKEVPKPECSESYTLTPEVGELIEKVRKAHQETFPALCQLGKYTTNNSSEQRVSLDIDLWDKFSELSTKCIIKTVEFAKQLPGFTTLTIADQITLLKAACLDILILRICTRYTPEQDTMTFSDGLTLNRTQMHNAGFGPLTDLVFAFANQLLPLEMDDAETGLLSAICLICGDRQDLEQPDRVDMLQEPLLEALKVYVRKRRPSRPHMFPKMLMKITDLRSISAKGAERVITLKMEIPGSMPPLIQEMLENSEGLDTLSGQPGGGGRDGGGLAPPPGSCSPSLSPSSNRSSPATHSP
Procedure, shortened: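 Read-out: DR5-driven reporter transcript measured by RT-PCR, 6-FAM primer extension, HpaI digest and capillary electrophoresis. Human HepG2 liver cells carry transiently transfected cis-element reporter constructs; dosing lasts 24 h. Gain or loss of signal fitted against DMSO baseline.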

[11] = ATG_M_61_CIS: Attagene CIS-FACTORIAL HepG2 Assay for M61 Transcription Factor (Internal Marker) (AID 2282937); conditions: HepG2 Attagene CIS-FACTORIAL M61 internal marker reporter; actives raise or lower the signal
Procedure, shortened: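 Cells were transfected with reporter units under cis-regulatory promoters, treated with chemicals for 24 h, then lysed for RNA. Reporter transcripts were quantified by RT-PCR and capillary electrophoresis, and activity was fitted bidirectionally against DMSO.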

[12] = ATG_EGR_CIS: Attagene CIS-FACTORIAL HepG2 Assay for human Early Growth Response 1 (EGR1) (AID 2282938); conditions: HepG2 Attagene CIS-FACTORIAL EGR reporter mRNA; actives raise or lower the signal
Procedure, shortened: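 Endogenous TF activity in HepG2 liver cells was gauged through cis-promoter reporter constructs transiently transfected. After 24 h dosing, reporter mRNA was quantified by RT-PCR and capillary electrophoresis, and curves fitted in both directions versus DMSO.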

[13] = ATG_M_19_CIS: Attagene CIS-FACTORIAL HepG2 Assay for M19 Transcription Factor (Internal Marker) (AID 2282939); conditions: HepG2 Attagene CIS-FACTORIAL M19 internal marker reporter; actives raise or lower the signal
Procedure, shortened: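 HepG2, MRTU transient transfection, 24 h dosing. Total RNA → RT-PCR → 6-FAM primer extension → HpaI digest → CE fluorescence. Bidirectional curve fit, DMSO negative control.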

[14] = ATG_ERE_CIS: Attagene CIS-FACTORIAL HepG2 Assay for Estrogen Response Element (ERE) (AID 2282940); conditions: HepG2 ERE cis-reporter, Attagene RNA transcript; actives raise or lower the signal
Procedure, shortened: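 After a 24 h chemical treatment, RNA from reporter-transfected HepG2 cells is reverse-transcribed, PCR-amplified and fluorescently labelled. Fragments separated by capillary electrophoresis give reporter signal; DMSO serves as negative control.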

[15] = target: Hepatocyte nuclear factor 3-beta (Homo sapiens) (UniProt Q9Y261); assay: ATG_FoxA2_CIS: Attagene CIS-FACTORIAL HepG2 Assay for human Forkhead box A2 (FOXA2) (AID 2282942); conditions: HepG2 cis-reporter transcription factor activity, 24 h; actives raise or lower the signal
Hepatocyte nuclear factor 3-beta (Homo sapiens), sequence (Q9Y261 whole entry, looked up): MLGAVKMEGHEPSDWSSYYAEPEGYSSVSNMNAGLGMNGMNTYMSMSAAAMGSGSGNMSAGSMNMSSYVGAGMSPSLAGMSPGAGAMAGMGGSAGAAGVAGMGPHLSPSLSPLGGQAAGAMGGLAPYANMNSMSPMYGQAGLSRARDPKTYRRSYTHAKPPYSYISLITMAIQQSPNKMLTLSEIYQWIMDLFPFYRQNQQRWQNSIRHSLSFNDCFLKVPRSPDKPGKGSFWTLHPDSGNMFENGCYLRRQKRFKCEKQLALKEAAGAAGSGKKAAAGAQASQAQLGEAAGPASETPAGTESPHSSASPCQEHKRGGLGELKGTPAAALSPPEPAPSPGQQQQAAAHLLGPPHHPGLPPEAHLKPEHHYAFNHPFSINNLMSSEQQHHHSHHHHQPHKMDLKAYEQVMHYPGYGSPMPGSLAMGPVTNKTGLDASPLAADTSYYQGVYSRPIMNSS
Procedure, shortened: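 Endogenous transcription factor activity was read in HepG2 cells carrying transiently transfected cis-promoter reporter units. After 24 h dosing, reporter mRNA was quantified by RT-PCR and capillary electrophoresis, and values fitted bidirectionally versus DMSO.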

[16] = ATG_FoxO_CIS: Attagene CIS-FACTORIAL HepG2 Assay for human Forkhead box O (FoxO) (AID 2282943); conditions: HepG2 Attagene cis-reporter, FoxO element, mRNA; actives raise or lower the signal
Procedure, shortened: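 Read-out: fluorescence of 6-FAM-labelled reporter cDNA fragments resolved by capillary electrophoresis. Transiently transfected HepG2 cells were dosed for 24 h; activity fitted in both directions relative to DMSO controls.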

[17] = ATG_GATA_CIS: Attagene CIS-FACTORIAL HepG2 Assay for human GATA Binding Protein (AID 2282944); conditions: HepG2 GATA cis-element reporter, Attagene multiplex mRNA; actives raise or lower the signal
Procedure, shortened: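 Cells: HepG2, transiently transfected with cis-regulated reporter transcription units. Exposure: 24 h. Detection: RT-PCR plus capillary electrophoresis of FAM-labeled fragments. Analysis: bidirectional, DMSO as baseline.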

[18] = target: Transcription factor E2F1 (Homo sapiens) (UniProt Q01094); assay: ATG_E2F_CIS: Attagene CIS-FACTORIAL HepG2 Assay for human E2F Transcription Factor 1 (AID 2282935); conditions: HepG2 Attagene cis-reporter, E2F reporter RNA transcripts; actives raise or lower the signal
Transcription factor E2F1 (Homo sapiens), sequence (Q01094 whole entry, looked up): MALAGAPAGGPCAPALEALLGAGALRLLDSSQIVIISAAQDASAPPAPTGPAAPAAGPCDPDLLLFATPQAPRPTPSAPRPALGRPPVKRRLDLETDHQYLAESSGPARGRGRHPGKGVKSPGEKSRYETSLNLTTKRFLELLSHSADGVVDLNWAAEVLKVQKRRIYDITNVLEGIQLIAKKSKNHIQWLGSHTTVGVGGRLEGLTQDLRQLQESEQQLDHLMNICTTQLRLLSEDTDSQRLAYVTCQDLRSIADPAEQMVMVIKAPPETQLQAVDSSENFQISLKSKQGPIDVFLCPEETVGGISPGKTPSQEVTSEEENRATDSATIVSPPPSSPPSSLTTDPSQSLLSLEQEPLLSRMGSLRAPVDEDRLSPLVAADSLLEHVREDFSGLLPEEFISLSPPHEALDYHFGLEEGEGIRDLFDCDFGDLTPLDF
Procedure, shortened: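 Measures reporter transcript levels via RT-PCR with capillary electrophoresis detection in HepG2 cells harboring cis-regulated reporter units; 24 h post-dose; bidirectional curve fitting with DMSO as baseline.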

[19] = ATG_E_Box_CIS: Attagene CIS-FACTORIAL HepG2 Assay for human Enhancer Box (E-box) (AID 2282936); conditions: HepG2 E-box cis-reporter transcription, actives raise or lower the signal
Procedure, shortened: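 First, HepG2 cells receive multiple cis-regulated reporter constructs by transient transfection. Next, chemicals are applied for 24 h. Finally, reporter mRNA is quantified via RT-PCR and capillary electrophoresis, with DMSO as baseline.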

[20] = ATG_Ets_CIS: Attagene CIS-FACTORIAL HepG2 Assay for human Erythroblast Transformation Specific (ETS) (AID 2282941); conditions: HepG2 ETS cis-reporter transcription, actives raise or lower the signal
Procedure, shortened: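 Steps: transfect HepG2 with multiple reporter units; treat compound 24 h; isolate RNA, DNase-treat, reverse-transcribe; PCR-amplify, label with 6-FAM, digest with HpaI; separate by capillary electrophoresis. Activity fitted both directions versus DMSO.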

Measured: AC50

CCCN(CC)CC1COC2(CCC(C(C)(C)C)CC2)O1 (stereo unspecified)
active: [2] 13.6 µM | [4] 17.8 µM | [6] 26.1 µM | [7] 19.7 µM | [9] 22.2 µM | [10] 2.75 µM | [12] 15 µM | [15] 16.9 µM
not listed: [18] | [19] | [20]
inactive: all other assays above

C=CCOC(=O)C(C)(C)OC(=O)c1cc(-n2c(=O)cc(C(F)(F)F)n(C)c2=O)ccc1Cl
active: [2] 13.3 µM
not listed: [10]
inactive: all other assays above

COCC(=O)N(c1c(C)cccc1C)C(C)C(=O)OC (stereo unspecified)
active: [6] 81.7 µM | [9] 50 µM
not listed: [18] | [19]
inactive: all other assays above

CCCCC(O)(Cn1cncn1)c1ccc(Cl)cc1Cl (stereo unspecified)
active: [4] 19.5 µM | [7] 50 µM | [9] 33.3 µM | [19] 50 µM | [12] 50 µM | [14] 12.6 µM
not listed: [10] | [18]
inactive: all other assays above

CC(C)=CC1C(C(=O)OCc2coc(Cc3ccccc3)c2)C1(C)C (stereo unspecified)
active: [2] 13.2 µM | [5] 73.6 µM | [7] 14.3 µM | [9] 15.5 µM | [10] 8.01 µM | [14] 13.1 µM
not listed: [18] | [19]
inactive: all other assays above

CCN(CC)C(=O)C(C)Oc1cccc2ccccc12 (stereo unspecified)
active: [2] 2.24 µM | [3] 1.2 µM | [6] 14.9 µM | [9] 14.4 µM | [14] 25.2 µM
not listed: [10] | [20]
inactive: all other assays above

COP(=S)(OC)Oc1ccc([N+](=O)[O-])c(C)c1
active: [2] 17.8 µM | [7] 68 µM | [9] 32.7 µM | [12] 28.9 µM | [14] 13.7 µM
not listed: [10] | [18] | [19] | [20]
inactive: all other assays above

COC(=O)N(C(=O)N1CO[C@@]2(C(=O)OC)Cc3cc(Cl)ccc3C2=N1)c1ccc(OC(F)(F)F)cc1
active: [2] 0.67 µM | [5] 13.8 µM | [7] 4.67 µM | [9] 2.96 µM
not listed: [18] | [19] | [20]
inactive: all other assays above

N#Cc1c(Cl)cccc1Cl
not listed: [10] | [18] | [19]
inactive: all other assays above

CCOP(=O)(OCC)Oc1nc(Cl)c(Cl)cc1Cl
active: [4] 19.6 µM | [14] 39.1 µM
not listed: [18] | [19]
inactive: all other assays above

CS(=O)(=O)c1cc(C(F)(F)F)ccc1C(=O)c1cnoc1C1CC1
active: [7] 78.7 µM
not listed: [18] | [20]
inactive: all other assays above

CO/N=C(/C1=NOCCO1)c1ccccc1Oc1ncnc(Oc2ccccc2Cl)c1F
active: [2] 0.858 µM | [3] 0.794 µM | [7] 0.481 µM | [9] 0.918 µM | [12] 2.61 µM
not listed: [6] | [10] | [18] | [19]
inactive: all other assays above

Nc1cnn(-c2ccccc2)c(=O)c1Cl
active: [6] 50 µM
not listed: [10] | [18] | [20]
inactive: all other assays above

CS(=O)(=O)c1ccc(C(=O)C2C(=O)CCCC2=O)c([N+](=O)[O-])c1
not listed: [10] | [20]
inactive: all other assays above

COc1cc(OC)nc(NC(=O)NS(=O)(=O)c2ncccc2OCC(F)(F)F)n1
not listed: [10] | [18] | [19] | [20]
inactive: all other assays above
